Data taken from article PMC11062922 (Nature Chemical Biology, 2023).
Read-outs that look alike come from different tables or passages of the source.

What was measured:
Design in all cases: species or system human, MV4-11 + K-562 + COLO205 + SK-N-BE2 + OVCAR-8
PIM3 = conditions: read-out: apparent Kd; compound concentrations:100 nM and 1000 nM (sheet 'Samples'); n = 1
PRKACA = conditions: read-out: apparent Kd; compound concentrations:100 nM and 1000 nM (sheet 'Samples'); n = 1
PRKDC = conditions: read-out: apparent Kd; compound concentrations:100 nM and 1000 nM (sheet 'Samples'); n = 1
RAB14 = conditions: read-out: apparent Kd; compound concentrations:100 nM and 1000 nM (sheet 'Samples'); n = 1
RAB5C = conditions: read-out: apparent Kd; compound concentrations:100 nM and 1000 nM (sheet 'Samples'); n = 1
RPS6KA3 = conditions: read-out: apparent Kd; compound concentrations:100 nM and 1000 nM (sheet 'Samples'); n = 1
RPS6KA6 = conditions: read-out: apparent Kd; compound concentrations:100 nM and 1000 nM (sheet 'Samples'); n = 1
SKIV2L2 = conditions: read-out: apparent Kd; compound concentrations:100 nM and 1000 nM (sheet 'Samples'); n = 1
SLC25A5 = conditions: read-out: apparent Kd; compound concentrations:100 nM and 1000 nM (sheet 'Samples'); n = 1
T10 = test system: T1, T10; conditions: read-out: apparent Kd; compound concentrations:100 nM and 1000 nM (sheet 'Samples'); n = 1
T1 construct: gene NAT10

TBK1 = conditions: read-out: apparent Kd; compound concentrations:100 nM and 1000 nM (sheet 'Samples'); n = 1
TEC = conditions: read-out: apparent Kd; compound concentrations:100 nM and 1000 nM (sheet 'Samples'); n = 1
ULK3 = conditions: read-out: apparent Kd; compound concentrations:100 nM and 1000 nM (sheet 'Samples'); n = 1
VDAC3 = conditions: read-out: apparent Kd, n = 1
ADCK3 = conditions: read-out: apparent Kd, n = 1
CSNK1A1 = conditions: read-out: apparent Kd; compound concentrations: 100 nM and 1000 nM (sheet 'Samples'), CATDS: 0.108738920150242; n = 1
CSNK1D = conditions: read-out: apparent Kd; compound concentrations: 100 nM and 1000 nM (sheet 'Samples'), CATDS: 0.110076630605661; n = 1
CSNK1E = conditions: read-out: apparent Kd; compound concentrations: 100 nM and 1000 nM (sheet 'Samples'), CATDS: 0.12792065759961399; n = 1
ILK = conditions: read-out: apparent Kd; compound concentrations: 100 nM and 1000 nM (sheet 'Samples'), CATDS: 9.4718278447494406E-2; n = 1
LIMK1 = conditions: read-out: apparent Kd; compound concentrations: 100 nM and 1000 nM (sheet 'Samples'), CATDS: 4.5083762748743803E-2; n = 1
MAP2K2 = conditions: read-out: apparent Kd; compound concentrations: 100 nM and 1000 nM (sheet 'Samples'), CATDS: 0.102896761563019; n = 1
MAPK10 = conditions: read-out: apparent Kd; compound concentrations: 100 nM and 1000 nM (sheet 'Samples'), CATDS: 5.09024054826294E-2; n = 1
MAPK14 = conditions: read-out: apparent Kd, compound concentrations: 100 nM and 1000 nM (sheet 'Samples'), n = 1
MAPK9 = conditions: read-out: apparent Kd; compound concentrations: 100 nM and 1000 nM (sheet 'Samples'), CATDS: 5.50671155445017E-2; n = 1
MAPKAPK2 = conditions: read-out: apparent Kd; compound concentrations: 100 nM and 1000 nM (sheet 'Samples'), CATDS: 5.16854933400041E-2; n = 1
NNT = conditions: read-out: apparent Kd; compound concentrations: 100 nM and 1000 nM (sheet 'Samples'), CATDS: 4.6144486459290798E-2; n = 1
PRKAG1 = conditions: read-out: apparent Kd; compound concentrations: 100 nM and 1000 nM (sheet 'Samples'), CATDS: 9.6836813668462501E-2; n = 1
CLK1 = conditions: read-out: apparent Kd; compound concentrations:100 nM and 1000 nM (sheet 'Samples'); n = 1
CLK2 = conditions: read-out: apparent Kd; compound concentrations:100 nM and 1000 nM (sheet 'Samples'); n = 1
CLK4 = conditions: read-out: apparent Kd; compound concentrations:100 nM and 1000 nM (sheet 'Samples'); n = 1
FER = conditions: read-out: apparent Kd; compound concentrations:100 nM and 1000 nM (sheet 'Samples'); n = 1
IGF1R = conditions: read-out: apparent Kd; compound concentrations:100 nM and 1000 nM (sheet 'Samples'); n = 1
INSR = conditions: read-out: apparent Kd; compound concentrations:100 nM and 1000 nM (sheet 'Samples'); n = 1
PIK3CA = conditions: read-out: apparent Kd; compound concentrations:100 nM and 1000 nM (sheet 'Samples'); n = 1
PLK1 = conditions: read-out: apparent Kd; compound concentrations:100 nM and 1000 nM (sheet 'Samples'); n = 1
GALK1 = conditions: read-out: apparent Kd; compound concentrations: 100 nM and 1000 nM (sheet 'Samples'), CATDS: 0.119899430557505; n = 1
MAPK1 = conditions: read-out: apparent Kd; compound concentrations: 100 nM and 1000 nM (sheet 'Samples'), CATDS: 0.12427254642557201; n = 1
PIK3CD = conditions: read-out: apparent Kd; compound concentrations: 100 nM and 1000 nM (sheet 'Samples'), CATDS: 0.661841764967533; n = 1
PIM2 = conditions: read-out: apparent Kd; compound concentrations: 100 nM and 1000 nM (sheet 'Samples'), CATDS: 0.117779820663657; n = 1
STK16 = conditions: read-out: apparent Kd; compound concentrations: 100 nM and 1000 nM (sheet 'Samples'), CATDS: 0.13061388910889801; n = 1
[1] = compound concentrations:100 nM and 1000 nM (sheet 'Samples')

Cc1cnc(Nc2ccc(F)cc2Cl)nc1-c1c[nH]c(C(=O)N[C@H](CO)c2cccc(Cl)c2)c1 [Vertex11e]
potency estimated from few doses (PIM3): 340 nM | potency estimated from few doses (PRKACA): 1860 nM | potency estimated from few doses (PRKDC): 723 nM | potency estimated from few doses (RAB14): 655 nM | potency estimated from few doses (RAB5C): 1330 nM | potency estimated from few doses (RPS6KA3): 1540 nM | potency estimated from few doses (RPS6KA6): 628 nM | potency estimated from few doses (SKIV2L2): 1590 nM | potency estimated from few doses (SLC25A5): 1450 nM | potency estimated from few doses (T10): 952 nM | potency estimated from few doses (TBK1): 1290 nM | potency estimated from few doses (TEC): 1320 nM | potency estimated from few doses (ULK3): 1530 nM | potency estimated from few doses (VDAC3; [1]): 1380 nM

Cl.Fc1ccc(-c2nc3n(c2-c2ccncc2)CCS3)cc1 [SKF-86002-A2]
potency estimated from few doses (ADCK3; compound concentrations: 100 nM and 1000 nM (sheet 'Samples'), CATDS: 0.13841841759658599): 74.5 nM | potency estimated from few doses (CSNK1A1): 113 nM | potency estimated from few doses (CSNK1D): 110 nM | potency estimated from few doses (CSNK1E): 84.8 nM | potency estimated from few doses (ILK): 148 nM | potency estimated from few doses (LIMK1): 1770 nM | potency estimated from few doses (MAP2K2): 125 nM | potency estimated from few doses (MAPK10): 946 nM | potency estimated from few doses (MAPK14; CATDS: 0.11352717514973699): 104 nM | potency estimated from few doses (MAPK9): 681 nM | potency estimated from few doses (MAPKAPK2): 885 nM | potency estimated from few doses (NNT): 1550 nM | potency estimated from few doses (PRKAG1): 141 nM | potency estimated from few doses (VDAC3; compound concentrations: 100 nM and 1000 nM (sheet 'Samples'), CATDS: 4.4921279998790198E-2): 1810 nM

CNC(=O)c1c(F)cccc1Nc1nc(Nc2cc3c(cc2OC)CCN3C(=O)CN(C)C)nc2[nH]ccc12 [GSK1838705]
potency estimated from few doses (ADCK3; [1]): 1340 nM | potency estimated from few doses (CLK1): 376 nM | potency estimated from few doses (CLK2): 600 nM | potency estimated from few doses (CLK4): 137 nM | potency estimated from few doses (FER): 133 nM | potency estimated from few doses (IGF1R): 1130 nM | potency estimated from few doses (INSR): 759 nM | potency estimated from few doses (PIK3CA): 176 nM | potency estimated from few doses (PLK1): 2350 nM

Cc1ccc(NC(=O)c2ccnc(N3CCN(C)CC3)c2)cc1-c1ccc(C(=O)NCC2CC2)cc1 [GW775604X]
potency estimated from few doses (ADCK3; compound concentrations: 100 nM and 1000 nM (sheet 'Samples'), CATDS: 0.117650755909267): 1660 nM | potency estimated from few doses (GALK1): 1570 nM | potency estimated from few doses (MAPK14; CATDS: 0.15490410585255601): 840 nM | potency estimated from few doses (MAPK1): 1430 nM | potency estimated from few doses (PIK3CD): 59 nM | potency estimated from few doses (PIM2): 1650 nM | potency estimated from few doses (STK16): 1250 nM

O=C(Nc1cccc(-c2nn3ncccc3c2-c2ccnc(Nc3cccc(C(F)(F)F)c3)n2)c1)c1c(F)cccc1F [GSK299495A]
potency estimated from few doses (ADCK3; compound concentrations: 100 nM and 1000 nM (sheet 'Samples'), CATDS: 1): 233 nM
